Values joined by “and” are separate entries in the source; they are usually repeats but may differ in a detail not shown here. Equal values may be shown once. Among all 5,500 compounds or so, about 2,000 (36%) were called active. Another 18% or so got no clear call; they are omitted. Rule as the data show it: active = normalized growth mostly below about 0.91 (no sharp cut-off); inconclusive = no clear call, values can overlap the other calls; inactive = mostly above about 0.92. The list shows a part of the results. Where a structure was tested more than once in an assay, its records may differ in their call.
Assay: chemical genetic growth profiling, strain panel (AID 1159580);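 also: tested at 20 µM; growth read once vehicle control cultures reached saturation at 30 °C; 1 = growth at the plate median or of vehicle wells; lower values mean less growth of the strain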
Conditions: growth OD

Which results are given for COC(=O)C1=C(C)NC(C)=C(C(=O)OC)C1c1ccccc1[N+](=O)[O-]?
normalized growth (S. cerevisiae deletion strains, locus YKL009W, strain mrt4, stronger effect = lower value): 0.959 (inactive); normalized growth (S. cerevisiae deletion strains, locus YKL068W, stronger effect = lower value): 0.965 (inactive); normalized growth (S. cerevisiae deletion strains, locus YKL085W, strain MDH1 (second series), stronger effect = lower value): 0.956 (inactive); normalized growth (S. cerevisiae deletion strains, locus YKL085W, strain MDH1, stronger effect = lower value): 0.956 (inactive); normalized growth (S. cerevisiae deletion strains, locus YKL160W, strain elf1, stronger effect = lower value): 0.901 (active); normalized growth (S. cerevisiae deletion strains, locus YKL190W, strain CNB1, stronger effect = lower value): 0.84 (active); normalized growth (S. cerevisiae deletion strains, locus YKR001C, strain vps1, stronger effect = lower value): 0.852 (active); normalized growth (S. cerevisiae deletion strains, locus YKR026C, strain gcn3, stronger effect = lower value): 0.968 (inactive); normalized growth (S. cerevisiae deletion strains, locus YKR091W, strain srl3, stronger effect = lower value): 0.954 (inactive); normalized growth (S. cerevisiae deletion strains, locus YLL001W, strain dnm1, stronger effect = lower value): 0.972 (inactive); normalized growth (S. cerevisiae deletion strains, locus YLL026W, stronger effect = lower value): 0.946 (inactive); normalized growth (S. cerevisiae deletion strains, locus YLL041C, strain sdh2, stronger effect = lower value): 0.931 (inactive); normalized growth (S. cerevisiae deletion strains, locus YLR027C, strain aat2, stronger effect = lower value): 0.899 (active); normalized growth (S. cerevisiae deletion strains, locus YLR039C, strain RIC1, stronger effect = lower value): 0.535 (active); normalized growth (S. cerevisiae deletion strains, locus YLR058C, strain SHM2, stronger effect = lower value): 0.996 (inactive); normalized growth (S. cerevisiae deletion strains, locus YLR102C, strain apc9, stronger effect = lower value): 0.977 (inactive); normalized growth (S. cerevisiae deletion strains, locus YLR113W, strain HOG1, stronger effect = lower value): 0.942 (inactive); normalized growth (S. cerevisiae deletion strains, locus YLR221C, strain rsa3, stronger effect = lower value): 0.893 (active); normalized growth (S. cerevisiae deletion strains, locus YLR258W, strain gsy2, stronger effect = lower value): 0.886 (active); normalized growth (S. cerevisiae deletion strains, locus YLR262C, strain YPT6 (second series), stronger effect = lower value): 0.44 (active); normalized growth (S. cerevisiae deletion strains, locus YLR262C, strain YPT6, stronger effect = lower value): 0.352 (active); normalized growth (S. cerevisiae deletion strains, locus YLR268W, strain sec22, stronger effect = lower value): 0.764 (active); normalized growth (S. cerevisiae deletion strains, locus YLR320W, strain mms22, stronger effect = lower value): 0.864 (active); normalized growth (S. cerevisiae deletion strains, locus YLR330W, strain CHS5, stronger effect = lower value): 0.931 (inactive); normalized growth (S. cerevisiae deletion strains, locus YLR342W, strain FKS1 (second series), stronger effect = lower value): 0.643 (active); normalized growth (S. cerevisiae deletion strains, locus YLR342W, strain FKS1, stronger effect = lower value): 0.924 (inactive); normalized growth (S. cerevisiae deletion strains, locus YLR357W, strain rsc2, stronger effect = lower value): 0.937 (inactive); normalized growth (S. cerevisiae deletion strains, locus YLR370C, strain arc18, stronger effect = lower value): 0.942 (inactive); normalized growth (S. cerevisiae deletion strains, locus YLR371W, strain rom2, stronger effect = lower value): 0.918 (inactive); normalized growth (S. cerevisiae deletion strains, locus YLR384C, strain iki3, stronger effect = lower value): 0.976 (inactive); normalized growth (S. cerevisiae deletion strains, locus YLR418C, strain cdc73, stronger effect = lower value): 0.706 (active); normalized growth (S. cerevisiae deletion strains, locus YML016C, strain PPZ1, stronger effect = lower value): 0.899 (active); normalized growth (S. cerevisiae deletion strains, locus YML032C, strain rad52, stronger effect = lower value): 0.959 (inactive); normalized growth (S. cerevisiae deletion strains, locus YML120C, strain ndi1, stronger effect = lower value): 0.976 (inactive); normalized growth (S. cerevisiae deletion strains, locus YML124C, strain tub3, stronger effect = lower value): 0.972 (inactive); normalized growth (S. cerevisiae deletion strains, locus YMR058W, strain fet3, stronger effect = lower value): 0.231 (active); normalized growth (S. cerevisiae deletion strains, locus YMR078C, strain ctf18, stronger effect = lower value): 0.981 (inactive); normalized growth (S. cerevisiae deletion strains, locus YMR125W, strain sto1, stronger effect = lower value): 1.02 (inactive); normalized growth (S. cerevisiae deletion strains, locus YMR129W, stronger effect = lower value): 0.958 (inactive); normalized growth (S. cerevisiae deletion strains, locus YMR205C, strain PFK2, stronger effect = lower value): 0.866 (active); normalized growth (S. cerevisiae deletion strains, locus YMR223W, strain ubp8, stronger effect = lower value): 0.839 (active); normalized growth (S. cerevisiae deletion strains, locus YMR231W, strain pep5, stronger effect = lower value): 0.81 (active); normalized growth (S. cerevisiae deletion strains, locus YMR263W, strain SAP30, stronger effect = lower value): 1 (inactive); normalized growth (S. cerevisiae deletion strains, locus YMR307W, strain GAS1, stronger effect = lower value): 0.43 (active) and 0.863 (active); normalized growth (S. cerevisiae deletion strains, locus YNL067W, strain RPL9B, stronger effect = lower value): 0.824 (active); normalized growth (S. cerevisiae deletion strains, locus YNL071W, strain lat1, stronger effect = lower value): 0.941 (inactive); normalized growth (S. cerevisiae deletion strains, locus YNL128W, strain TEP1, stronger effect = lower value): 0.642 (active); normalized growth (S. cerevisiae deletion strains, locus YNL153C, strain GIM3, stronger effect = lower value): 0.939 (inactive); normalized growth (S. cerevisiae deletion strains, locus YNL175C, strain NOP13, stronger effect = lower value): 1.01 (inactive); normalized growth (S. cerevisiae deletion strains, locus YNL183C, strain NPR1, stronger effect = lower value): 0.927 (inactive); normalized growth (S. cerevisiae deletion strains, locus YNL197C, strain WHI3, stronger effect = lower value): 0.997 (inactive); normalized growth (S. cerevisiae deletion strains, locus YNL209W, strain ssb2, stronger effect = lower value): 0.698 (active); normalized growth (S. cerevisiae deletion strains, locus YNL224C, strain SQS1, stronger effect = lower value): 1.02 (inactive); normalized growth (S. cerevisiae deletion strains, locus YNL233W, strain BNI4, stronger effect = lower value): 0.845 (active); normalized growth (S. cerevisiae deletion strains, locus YNL248C, strain rpa49, stronger effect = lower value): 0.951 (inactive); normalized growth (S. cerevisiae deletion strains, locus YNL250W, strain rad50, stronger effect = lower value): 0.944 (inactive); normalized growth (S. cerevisiae deletion strains, locus YNL271C, strain bni1, stronger effect = lower value): 0.909 (active); normalized growth (S. cerevisiae deletion strains, locus YNL298W, strain CLA4, stronger effect = lower value): 0.953 (inactive); normalized growth (S. cerevisiae deletion strains, locus YNL307C, strain MCK1, stronger effect = lower value): 0.903 (active); normalized growth (S. cerevisiae deletion strains, locus YNL322C, strain KRE1 (second series), stronger effect = lower value): 1 (inactive); normalized growth (S. cerevisiae deletion strains, locus YNL322C, strain KRE1, stronger effect = lower value): 0.918 (active) and 0.978 (inactive); normalized growth (S. cerevisiae deletion strains, locus YNR049C, strain mso1, stronger effect = lower value): 0.962 (inactive); normalized growth (S. cerevisiae deletion strains, locus YNR052C, strain pop2, stronger effect = lower value): 0.968 (inactive); normalized growth (S. cerevisiae deletion strains, locus YOL006C, strain TOP1, stronger effect = lower value): 0.202 (active); normalized growth (S. cerevisiae deletion strains, locus YOL012C, strain htz1): 0.327 (inactive); normalized growth (S. cerevisiae deletion strains, locus YOL147C, strain pex11, stronger effect = lower value): 0.989 (inactive); normalized growth (S. cerevisiae deletion strains, locus YOR001W, strain rrp6, stronger effect = lower value): 0.91 (inactive); normalized growth (S. cerevisiae deletion strains, locus YOR061W, strain CKA2, stronger effect = lower value): 0.794 (active); normalized growth (S. cerevisiae deletion strains, locus YOR069W, strain VPS5, stronger effect = lower value): 0.906 (active); normalized growth (S. cerevisiae deletion strains, locus YOR070C, strain gyp1, stronger effect = lower value): 0.916 (active); normalized growth (S. cerevisiae deletion strains, locus YOR080W, strain dia2, stronger effect = lower value): 0.978 (inactive); normalized growth (S. cerevisiae deletion strains, locus YOR083W, strain WHI5 (second series), stronger effect = lower value): 1.03 (inactive); normalized growth (S. cerevisiae deletion strains, locus YOR083W, strain WHI5, stronger effect = lower value): 0.909 (inactive); normalized growth (S. cerevisiae deletion strains, locus YOR106W, strain vam3, stronger effect = lower value): 0.718 (active); normalized growth (S. cerevisiae deletion strains, locus YOR136W, strain idh2, stronger effect = lower value): 0.965 (inactive); normalized growth (S. cerevisiae deletion strains, locus YOR144C, strain elg1, stronger effect = lower value): 0.99 (inactive); normalized growth (S. cerevisiae deletion strains, locus YOR184W, strain ser1, stronger effect = lower value): 0.792 (active); normalized growth (S. cerevisiae deletion strains, locus YOR231W, strain MKK1, stronger effect = lower value): 0.999 (inactive); normalized growth (S. cerevisiae deletion strains, locus YOR265W, strain rbl2, stronger effect = lower value): 0.903 (active); normalized growth (S. cerevisiae deletion strains, locus YOR270C, strain vph1, stronger effect = lower value): 0.884 (inactive); normalized growth (S. cerevisiae deletion strains, locus YOR290C, strain snf2, stronger effect = lower value): 0.958 (inactive); normalized growth (S. cerevisiae deletion strains, locus YOR316C, strain cot1, stronger effect = lower value): 0.971 (inactive); normalized growth (S. cerevisiae deletion strains, locus YPL051W, strain arl3, stronger effect = lower value): 0.748 (active); normalized growth (S. cerevisiae deletion strains, locus YPL055C, strain LGE1, stronger effect = lower value): 0.64 (active); normalized growth (S. cerevisiae deletion strains, locus YPL078C, strain atp4, stronger effect = lower value): 0.984 (inactive); normalized growth (S. cerevisiae deletion strains, locus YPL106C, strain sse1, stronger effect = lower value): 0.932 (inactive); normalized growth (S. cerevisiae deletion strains, locus YPL240C, strain hsp82, stronger effect = lower value): 0.9 (active); normalized growth (S. cerevisiae deletion strains, locus YPL241C, strain CIN2, stronger effect = lower value): 0.918 (active) and 0.973 (inactive); normalized growth (S. cerevisiae deletion strains, locus YPL256C, strain CLN2, stronger effect = lower value): 0.932 (inactive); normalized growth (S. cerevisiae deletion strains, locus YPR119W, strain clb2, stronger effect = lower value): 0.981 (inactive); normalized growth (S. cerevisiae deletion strains, locus YPR141C, strain kar3, stronger effect = lower value): 0.974 (inactive); normalized growth (S. cerevisiae deletion strains, locus YPR163C, strain tif3, stronger effect = lower value): 0.958 (inactive); normalized growth (S. cerevisiae deletion strains, locus YPR167C, strain met16, stronger effect = lower value): 0.903 (active); normalized growth (S. cerevisiae deletion strains, strain wtn01, stronger effect = lower value): 0.772 (active); normalized growth (S. cerevisiae strains, strain wild type, stronger effect = lower value): 0.818 (active)
